# High-throughput results deposited in PubChem by National Center for Advancing Translational Sciences (NCATS).
# TrxR1 substrate = rat thioredoxin reductase 1 substrate activity; Potency, µM (top dose mostly 114 µM); O89049; purified TrxR1 substrate turnover, NADPH consumption readout; 390,000 tested, 0.01% active; AID 588456; note: nearly all actives have a fitted effect of over 50% in size
#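 Rat TrxR1, dispensed at 90 nM, was prereduced with 400 uM NADPH (final) for 5 min at ~22 deg C, then incubated with compound 15 min before 400 uM selenite. A first-read NADPH fluorescence drop versus no-compound background flagged substrates.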
# Eya2 inh = Eya2 (human) phosphatase inhibition; O00167; Potency, µM (highest dose often 76.9 µM), hits mostly inhibitors; AID 488837; 330,000 tested, 0.006% active; recombinant Eya2, OMFP fluorescence dephosphorylation (OMFP is methylfluorescein phosphate)
# Target sequence (O00167 whole entry, looked up): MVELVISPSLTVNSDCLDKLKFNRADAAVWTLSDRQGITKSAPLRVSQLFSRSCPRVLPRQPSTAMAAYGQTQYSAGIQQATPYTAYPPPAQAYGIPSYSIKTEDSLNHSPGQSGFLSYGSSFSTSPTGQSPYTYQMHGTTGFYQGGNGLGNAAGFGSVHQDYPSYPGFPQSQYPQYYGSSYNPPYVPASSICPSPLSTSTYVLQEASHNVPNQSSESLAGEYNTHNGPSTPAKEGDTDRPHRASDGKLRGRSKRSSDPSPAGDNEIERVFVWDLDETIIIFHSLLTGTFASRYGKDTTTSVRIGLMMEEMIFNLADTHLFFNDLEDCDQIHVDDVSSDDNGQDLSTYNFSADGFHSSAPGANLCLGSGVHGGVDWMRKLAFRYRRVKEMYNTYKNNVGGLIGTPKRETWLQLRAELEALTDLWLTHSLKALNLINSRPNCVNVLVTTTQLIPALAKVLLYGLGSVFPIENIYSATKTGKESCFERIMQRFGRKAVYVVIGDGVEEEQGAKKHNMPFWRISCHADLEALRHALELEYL
#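 Eya2 protein (added as 0.2 uM solution) was preincubated with compound for 10 min at ambient temperature in 50 mM HEPES pH 7.5, 50 mM NaCl, 5 uM MgCl2, 0.05% BSA, 1 mM DTT. OMFP (added at 50 uM) then reacted 10 min; fluorescence read at 485/525 nm.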
# GALK inhibitor = galactokinase (human) inhibition. P51570. Purified GALK, Kinase-Glo residual ATP luminescence. Potency, µM (top dose mostly 57.5 µM), usual class: inhibitors. 270,000 tested, 0.007% active. AID 1868
#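 5 nM enzyme, 35 uM ATP, 100 uM galactose, 20 mM HEPES pH8.0, 5 mM MgCl2; 1 h RT; residual ATP by Kinase-Glo Plus luminescence, qHTS format.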
# TrxR1 inh = rat TrxR1 inhibition; O89049; recombinant rTrxR1, NADPH fluorescence consumption, selenite substrate; Potency, µM (top dose mostly 114 µM), usual class: inhibitors; 390,000 tested, 1% active; AID 588453; note: nearly all actives have a fitted effect of over 65% in size
#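 Rat TrxR1 (90 nM in the dispensed reagent) was pre-reduced with 400 uM NADPH for 5 min at room temperature, then incubated with compound for 15 min. After 400 uM selenite was added, NADPH fluorescence (Ex 340/Em 450 nm) was followed for 8 min.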
# Six1-Eya2 inh = blocks human Six1 binding to Eya2 | AlphaScreen GST-Six1/His-Eya2 binding, biochemical; stronger effect = lower value | activity change, % (concentration not given with the values) | 360,000 tested, 0.56% active | AID 651725; in the data active = activity change below about -65%; inconclusive = mostly about -30% to -63%
#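 Compounds are tested against tagged Six1 and Eya2 proteins bridged by glutathione donor and nickel acceptor beads; after a one-hour incubation at 37 °C without light, AlphaScreen emission is recorded.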
# CtBP-E1A inh = blocks the CtBP interaction with E1A. AlphaScreen GST-E1A/His-CtBP binding, 1536-well; stronger effect = lower value. activity change, % (concentration not given with the values). 340,000 tested, 0.49% active; in the data active = activity change below about -65%; inconclusive = mostly about -30% to -63%
#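 Protein mix (5X: 125 nM each GST-E1A, His-CtBP) was incubated with pinned compound 2 h at 37 deg C in dark, in 50 mM Tris pH 8.0 buffer with 300 mM NaCl. Glutathione donor and nickel acceptor beads followed; AlphaScreen signal read after 1 h.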
# Numbers stand for hits; n = inactive; u = inconclusive; x = no result given; [ ] = remark or other dose. Only some compounds are listed: those with a hit (about 1.5% of all), similar ones and a draw of the others. Unless noted, calls come from the whole dose curve; as a rule, active = well fitted curve in the direction sought with a large enough effect; inconclusive = small, poorly fitted or top-dose-only effect, or another doubt; inactive = no such curve, though single readings can be large; an effect the other way counts as inactive or inconclusive.
SMILES,TrxR1 substrate,Eya2 inh,GALK inhibitor,TrxR1 inh,Six1-Eya2 inh,CtBP-E1A inh
Cc1cccc(N2CCN(C(=O)Cn3cnc4sc(C)c(S(=O)(=O)N5CCN(c6ncccn6)CC5)c4c3=O)CC2C)c1 (stereo not given),n,x,x,n,x,x
O=C(/C=C/c1ccc(F)cc1)NC(=S)NNC(=O)c1cnccn1,n,n,x,n,-90,-81
O=C(COCc1cc(-c2ccco2)on1)Nc1ccc(OC(F)(F)F)cc1,n,x,x,n,x,x
O=C(N/N=C/c1ccccc1F)C(=O)N1CCCCCC1,n,n,n,n,n,n
CCOc1ccc(/C=N/Nc2cc(N3CCOCC3)ncn2)c(O)c1,x,x,x,x,-71,u
COc1cccc(-n2c(SCC(=O)Nc3nnc(C)s3)nc3c([nH]c4ccccc43)c2=O)c1,n,x,x,n,x,x
O=C(O)CCN1CC2([N+](=O)[O-])C=CC(=O)C([N+](=O)[O-])(C1)C2CC(=O)c1ccccc1 (stereo not given),n,n,n,14.1µM,n,n
CCCc1ccc(S(=O)(=O)N2CCC(c3nnc(-c4cccc(C)c4)o3)CC2)cc1,n,x,x,n,x,x
Cc1sc2ccccc2[n+]1CCCC[n+]1c(C)sc2ccccc21,n,x,x,n,x,x
Cc1ccc2nc(-c3ccccc3F)c(Nc3ccc(Cl)cc3)n2c1,n,x,x,n,x,x
O=C(CCN1C(=O)/C(=C\c2ccco2)SC1=S)Nc1ccc(C(=O)O)c(O)c1,n,n,n,39.8µM,u,x
O=C(NCc1ccco1)/C(=C/c1ccccc1)NC(=O)c1ccco1,n,n,n,n,n,n
COc1ccc(NC(=O)C(CC(C)C)NC(=O)C2CCCCC2)cc1 (stereo not given),n[2.29 µM],x,x,n[2.29 µM],x,x
Cc1ccc(NC(=S)NNC(=O)c2nnn(-c3ccccc3)c2C)cc1,n,n,n,u,-75.0,n
O=C(NCc1ccc2c(c1)OCO2)c1nc(S(=O)(=O)Cc2ccccc2)ncc1Cl,n,n,n,11µM,n,n
CCCCNc1nc(=S)[nH]c2cc(OC)c(OC)cc12,n,n,n,n,-90.9,-93.4
COc1ccc(OCC(=O)Nc2cc(-c3ccccc3F)nn2-c2ccccc2)cc1,n,x,x,n,x,x
CC(=O)Nc1ccc(C(=O)/C=C/c2ccco2)cc1,n,n,n,45µM,u,n
O=C(Nc1nc(-c2ccccn2)cs1)C1CC1,n,n,n,n,u,-72
Clc1cccc[n+]1CCc1ccccc1,n,x,x,44.7µM,x,x
N/C(=N\OC(=O)/C=C/c1ccccc1)c1ccccn1,n,n,n,n,n,n
O=C(CC(=O)c1ccccc1)Nc1cccc([N+](=O)[O-])c1,x,x,x,x,n,n
O=C(CSc1ccc(-c2cccnc2)nn1)c1ccc([N+](=O)[O-])cc1,n,n,n,u,n,n
O=C(Cn1c2ncccc2c(=O)n1-c1ccccc1)NCc1ccccc1Cl,n,x,x,n,x,x
COc1cccc(NC(=S)NC(=O)/C=C/c2ccco2)c1,n,n,n,n,n,n
SMILES,TrxR1 substrate,Eya2 inh,GALK inhibitor,TrxR1 inh,Six1-Eya2 inh,CtBP-E1A inh
COc1ccccc1N1C(=O)CC(Sc2n[nH]c(-c3cccc(C)c3)n2)C1=O (stereo not given),n,n,n,1.58µM,n,n
COc1ccc(CNC(=O)c2ccc(Cn3c(=O)c4cccn4c4cccnc43)cc2)c(OC)c1,n,x,x,n,x,x
O=C(COc1ccc(Cl)cc1)NCC(c1ccco1)S(=O)(=O)c1ccc(F)cc1 (stereo not given),n,x,x,n,x,x
CCOC(=O)C1CCN(S(=O)(=O)c2cc(-c3onc(C)c3C)ccc2C)CC1,n,x,x,n,x,x
Cc1cc(N2CCCC2)nc2ccc(NC(=S)NC(C)C)cc12,n,n,n,7.94µM,n,n
O=C(CNC(=O)c1ccco1)OCC(=O)c1ccc2c(c1)CCCC2,n,n,x,79µM,n,n
CC(C)C[C@@H](COCc1ccc([N+](=O)[O-])cc1)N1CCN(C(=O)c2ccc(C(F)(F)F)cc2)CCC1=O,x,x,x,x,-69,-90
CCOc1ccc2c(c1)c(N=NC(N)=S)c(O)n2C,n,n,n,n,u,u
